# Source: PubChem BioAssay AID1490 (National Center for Advancing Translational Sciences (NCATS), 2009)
# Hit rate of the full screen: of about 310,000 compounds, about 11,000 (3.5%) were called active. Inconclusive results (about 4%) are left out. For the sample, actives were picked, then their nearest neighbours and some compounds at random. A number with no mark means an inactive call. The call rests on the fitted dose curve; in most records, active means well fitted inhibition curve with a large enough effect; inconclusive means small, poorly fitted or top-dose-only effect, or another doubt; inactive means no such curve, though single readings can be large or run the other way.
# Target: 4'-phosphopantetheinyl transferase ffp (Bacillus subtilis) (UniProt Q9F4F7)
# Test: qHTS Assay for Inhibitors of Bacillus subtilis Sfp phosphopantetheinyl transferase (PPTase);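 further: the enzyme is Sfp with the accession as filed and its product quenches rhodamine fluorescence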;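 on largest response in the series, negative = inhibition: 0% = enzyme reaction without inhibitor and -100% = no enzyme wells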
# Conditions: Biochemical Sfp PPTase activity
# Procedure, shortened: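 Fluorescence-quenching assay with 15 nM Sfp, 5 uM rhodamine-CoA and 12.5 uM BHQ-2-labelled ybbR peptide in pH 7.6 Hepes/MgCl2 buffer. Enzyme was pre-incubated with compound for 15 min at room temperature. Rate was taken from the 30-min fluorescence change (525/598 nm).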
# Potency means the concentration at half of the fitted maximal effect.
Compound,"largest response in the series, negative = inhibition [%]",Potency
CCOC(=O)c1c(S(=O)(=O)Nc2cccc(Cl)c2)c(C)n(C)c1C,17.3,
Cc1oc2c(F)c(F)c(F)c(F)c2c1S(=O)(=O)Nc1cccc(C(F)(F)F)c1,11.3,
Cc1cc(-c2cccs2)nc(-n2cccc2)n1,1.03,
N=c1n(CCc2ccccc2)c2ccccc2n1Cc1ccccc1F,,50.1 µM (active)
CCn1cc(C(=O)N[C@@H](C)C(=O)NCCO)c(=O)c2cc3c(cc21)OCO3,20.9,
O=S(=O)(c1ccc(Br)cc1)c1nc(-c2ccccc2)oc1N1CCOCC1,-5.06,
Cc1ccc(C(=O)NCC(=O)OCC(=O)NC2CCCCCCC2)cc1,15.7,
O=C(NN1C(=O)C2C3C=CC(O3)C2C1=O)c1ccccc1 (stereo unspecified),,44.7 µM (active)
COc1cc(OC)c(OC)cc1CN1CCN(C(=O)c2cccc3ccccc23)CC1,-29.2,
COc1ccc(CNC(=O)c2ccc3oc(C(C)C)nc3c2)cc1,2.49,
O=C(/C=C/c1cccc(F)c1)NC1CC1,29.9,
CCn1c(CNc2ccc(OC)cc2)nnc1SCC(=O)c1ccc(OC)cc1,,28.2 µM (active)
Cc1cc(C)c(C#N)c(Nc2cccc(Br)c2)n1,6.8,
O=CN1CCN(C(=O)c2ccc3c(c2)OCO3)CC1,5.66,
CN(Cc1ccccc1)C(=O)CCc1ccccc1,20.4,
CCOc1ccccc1/C=N/NC(=O)CNC(=O)COc1ccccc1,13.5,
COc1ccc(N2CCN(S(=O)(=O)c3ccc4c(c3)N(C(C)=O)CCO4)CC2)cc1,11.9,
S=c1[nH]nc(COc2ccccc2)n1-c1ccccc1,21.2,
CC(=O)N1CCc2c(sc(NC(=O)CCS(=O)(=O)c3ccccc3)c2C#N)C1,-1.97,
CCN(CC(=O)Nc1ccc(Cl)c(S(=O)(=O)N(C)C)c1)Cc1nc2ccccc2c(=O)[nH]1,-31.5,
Cc1ccc(CNCc2ccc3c(c2)OCO3)c(C)c1,-14.4,

Compound,"largest response in the series, negative = inhibition [%]",Potency
N#Cc1ccccc1-n1c(N)c(C(=O)N2CCCC2)sc1=S,,25.1 µM (active)
Cc1ccc2occ(/C=N/NC(=O)c3ccccc3C)c(=O)c2c1,18.5,
CCc1[nH]nc(C(=O)N2CCCC(CO)(Cc3ccc(F)cc3F)C2)c1C (stereo unspecified),4.7,
COc1ccc(CNC(=O)c2cc(C(=O)C3CC3)c[nH]2)cc1,19.2,
C=CS(=O)c1sc(Cl)c(N2CCOCC2)c1[N+](=O)[O-] (stereo unspecified),,10 µM (active)
O=C(CN1C(=O)/C(=C\c2ccccc2F)SC1=S)Nc1nc2ccccc2s1,5.28,
N#Cc1c(-c2ccccc2)cc(-c2ccccc2)nc1SCC(=O)O,,35.5 µM (active)
CCOc1ccc(CN2CCN(CCCc3ccccc3)C(CCO)C2)cc1 (stereo unspecified),7.43,
CC(NC(=O)COc1ccc(-c2ccccc2)cc1)C1CCCO1 (stereo unspecified),-4.17,
COc1ccc(-c2nc(SCC(=O)N3CCCC3)n[nH]2)cc1,14.1,
N#CC1(NC(=O)COC(=O)CCN=C2NS(=O)(=O)c3ccccc32)CCCCC1,8.87,
O=c1[nH]c(=S)[nH]c2[nH]c(=S)[nH]c12,,3.16 µM (active)
CCOC(=O)c1c(C)[nH]c2c1-c1ccccc1C(=O)C2=O,4.96,
C[n+]1ccc(/C=C/c2c[nH]c3ccccc23)cc1,,56.2 µM (active)
CC(C)c1cc(C(=O)N/N=C/C(Br)=C/c2ccccc2)n[nH]1,3.6,
Cc1cc(OCc2ccc(C(=O)Nc3ccc(C(=O)O)cc3)o2)ccc1Cl,0.726,
CCOc1ccc(C(C(=O)NC2CCCC2)N(C(=O)c2snc(C(N)=O)c2N)C2CCCC2)cc1 (stereo unspecified),16.6,
O=C(NN1C(=O)C2C3C=CC(C4CC34)C2C1=O)c1ccc(Cl)cc1 (stereo unspecified),27.6,
O=S(=O)(Nc1ccccc1)c1ccc(NS(=O)(=O)c2cccs2)cc1,16.9,
O=C(c1cc(COc2ccc(F)cc2F)on1)N1CCOCC1,2.39,
COC(=O)C(CC(=O)Nc1cc(C)ccc1C)Nc1ccccc1OC (stereo unspecified),28.6,

Compound,"largest response in the series, negative = inhibition [%]",Potency
CCn1c(SCC(=O)Nc2ccc3c(c2)OCCO3)nnc1C(C)C,18.9,
COc1ccc(-c2c(C#Cc3ccccc3)c3ccccc3n2C)cc1,-20.7,
COc1ccc(CNC(=O)CSc2n[nH]c(N)n2)cc1OC,2.91,
CCc1ccc(OCC(O)CN2CCN(CCO)CC2)cc1 (stereo unspecified),5.76,
CCN(CC)C(=O)c1sc2nc(-c3ccccc3)ccc2c1N,,20 µM (active)
COC(=O)C1=C(C)NC2=C(C(=O)c3ccccc32)C1c1ccc(-c2ccc(C(=O)O)cc2)o1 (stereo unspecified),,14.1 µM (active)
COc1ccc(N2CCN(c3ccc([N+](=O)[O-])cc3Cl)CC2)cc1,2.35,
COc1ccc(CCN2C(=O)C3CC=C(C)CC3C2=O)cc1OC (stereo unspecified),7.59,
CCOC(=O)c1c(NC(=S)NC(=O)c2ccco2)sc2c1CCCC2,-0.0002,
COC(=O)C(C)Oc1ccc2c(c1)O/C(=C\c1cccc(Br)c1)C2=O (stereo unspecified),-9.46,
COc1ccc(C2=NS(=O)(=O)N(C)C(C(=O)N3CCCCC3)=C2)cc1,1.59,
COc1ccccc1NC(=O)CSc1nc2sc3c(c2c(=O)n1-c1ccccc1)CCN(C)C3,-13.2,
Cc1ccc(C)c2[nH]c(=O)c(CCNC(=O)c3cccs3)cc12,6.07,
Cn1cc(C(=O)c2ccc(Cl)cc2Cl)cc1C(=O)NN,10.1,
COc1ccc(NC(=O)CSc2nnc(-c3cccs3)n2Cc2ccco2)cc1OC,,22.4 µM (active)
COc1ccc(NC(=O)CCCN2C(=O)C(c3ccccc3)Oc3cccnc32)cc1 (stereo unspecified),1.64,
CC(=O)c1ccc(NC(=O)Nc2ccc([N+](=O)[O-])cc2C)cc1,10.3,
O=C(NCc1ccc(F)cc1)C1CCN(C(=O)Nc2ccc(F)cc2)CC1,9.57,
C(=N\Nc1ccc2ccccc2n1)/c1ccc2c(c1)OCO2,,50.1 µM (active)
